The record followed here is PubChem BioAssay (NCATS).

Test [1] in a line: NCATS anti-infectives library activity on HEK293 viability as a counter-qHTS vs the C. elegans viability qHTS (AID 1745854).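 Further: HEK293 cells exposed to compounds for 24 hr before the viability read; on the % scale 0 is the no-effect control and ±100 the full control effect.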 The method, boiled down:
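Compound titrations (final up to 41.7 uM) were incubated with HEK293 cells for 24 hr at 37C under 5% CO2. Viable cells were quantified with CellTiter-Glo after 10 min at ambient temperature.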
A general note: qHTS replaces the single test concentration by a dilution series.

Test [2] has as its target Glutathione peroxidase 1 (Homo sapiens) (UniProt P07203). Briefly: Primary qHTS Assay for Inhibitors of Recombinant Selenoprotein Glutathione Peroxidase 1 (GPX1) (AID 1845191). Further: nearly all actives have a fitted effect of over 65% in size. Further: potency means the concentration at half of the fitted maximal effect. On activity, negative = inhibition: on the % scale 0 is the no-effect control and ±100 the full control effect. The method, boiled down:
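GPX1 10 nM, GR 100 nM, GSH 1 mM, NADPH 0.5 mM, CHP 0.5 mM (final). 30-min cpd preincubation, RT. Ex340/Em450 read t=0, t=15 min.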

For test [3], the target named is Phospholipid hydroperoxide glutathione peroxidase GPX4 (Homo sapiens) (UniProt P36969). Briefly: Primary qHTS Assay for Inhibitors of Recombinant Selenoprotein Glutathione Peroxidase 4 (GPX4) (AID 1845192). Further: nearly all actives have a fitted effect of over 65% in size. On activity change, negative = inhibition: series mostly up to about 50 µM; on the % scale 0 is the no-effect control and ±100 the full control effect. The method, boiled down:
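qHTS, GR-coupled: GPX4 200 nM + cpd 30 min RT → GSH 1 mM, NADPH 0.5 mM, GR 100 nM → CHP 0.5 mM start; fluor 340/450 at t0 and t15 min; no-enzyme wells as control.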

Test [4] is described as follows: Viability counterscreen for antagonist of constitutive androstane receptor (CAR) against the NCATS DSHEA and TCM libraries (AID 1794837).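 Further: compound exposure lasted 24 h before viability reading; 0% is about no effect.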 The method, boiled down:
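Cells: HepG2 line carrying CYP2B6 reporter and hCAR, seeded and attached 5 h. Then pin-transferred test substances plus agonist CITCO at 48 uM final; 24 h incubation; fluorogenic viability reagent, 1 h.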
A general note: A counterscreen serves to expose hits that act by an unwanted route or on another target.

Test [5] can be described thus: Viability counterscreen for agonist of constitutive androstane receptor (CAR) against the NCATS DSHEA and TCM libraries (AID 1794838).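 Further: HepG2 cells with CYP2B6 reporter and hCAR plus 0.75 µM PK11195 antagonist; 0% is about no effect.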 The method, boiled down: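 Cell health was measured as CellTiter-Fluor signal in HepG2-CYP2B6-hCAR cells treated for 24 h with substances alongside the hCAR antagonist PK11195 (0.75 uM final).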
Test [6] addresses Nuclear receptor subfamily 1 group I member 3 (Homo sapiens) (UniProt Q14994). Briefly: Primary qHTS for agonist of constitutive androstane receptor (CAR) against the NCATS DSHEA and TCM libraries (AID 1794839).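 Further: HepG2 cells expressing human CAR with a CYP2B6 reporter plus PK11195 antagonist; luciferase reporter luminescence read with ONE-Glo; 0% is about no effect.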 The method, boiled down:
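qHTS, agonist mode: HepG2-CYP2B6-hCAR, 2,500 cells/well, 5 h attach; cpds + PK11195 0.75 µM final; 24 h, 37 °C, 5% CO2. Readouts: CellTiter-Fluor (405/540 nm), then ONE-Glo luminescence.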

A short description of test [7]: HepG2 viability counterscreen (readout 2: ATP content) against the NCATS DSHEA and TCM libraries (AID 1794840). Further: 0% is about no effect. In short, it runs like this:
(§1)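 Same wells read twice: first fluorescence from cleaved GF-AFC substrate (25 uM final, 30 min, 37C) for live-cell protease, then CellTiter-Glo luminescence after 30 min at room temperature for ATP. HepG2 cells were exposed ~24 h to substances.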

Test [8] in a line: HepG2 viability counterscreen (readout 1: protease activity) against the NCATS DSHEA and TCM libraries (AID 1794841).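 Further: cells exposed to compounds for about 24 h before the protease read; 0% is about no effect.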 The method, boiled down:
as §1

Test [9] addresses Cytochrome P450 3A4 (Homo sapiens) (UniProt P08684). Briefly: qHTS for inhibitors of CYP3A4 against the NCATS DSHEA and TCM libraries (AID 1919971).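 Further: on the % scale 0 is the no-effect control and ±100 the full control effect; inhibition lowers luminescence from luciferin made by CYP3A4.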 The method, boiled down:
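Isoform-specific enzyme and substrate levels; enzyme-free wells as background. Reaction: 1x NADPH regenerating system, 30-45 min, room temperature, shielded from light; luminescent detection reagent added, 30 min.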

Values without a mark were called inactive. Records with an inconclusive call do not appear. Calls of active or inactive are those of the source. The call rests on the fitted dose curve; in most records, active means well fitted curve in the direction sought with a large enough effect; inconclusive means small, poorly fitted or top-dose-only effect, or another doubt; inactive means no such curve, though single readings can be large; an effect the other way counts as inactive or inconclusive.

Chain of Glutathione peroxidase 1 (Homo sapiens) (P07203 whole entry, looked up): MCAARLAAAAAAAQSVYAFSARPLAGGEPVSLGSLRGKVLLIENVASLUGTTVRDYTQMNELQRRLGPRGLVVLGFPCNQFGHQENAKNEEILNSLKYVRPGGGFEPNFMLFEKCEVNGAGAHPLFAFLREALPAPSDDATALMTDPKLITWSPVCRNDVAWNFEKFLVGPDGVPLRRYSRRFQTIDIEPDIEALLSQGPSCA
Chain of Nuclear receptor subfamily 1 group I member 3 (Homo sapiens) (Q14994 whole entry, looked up): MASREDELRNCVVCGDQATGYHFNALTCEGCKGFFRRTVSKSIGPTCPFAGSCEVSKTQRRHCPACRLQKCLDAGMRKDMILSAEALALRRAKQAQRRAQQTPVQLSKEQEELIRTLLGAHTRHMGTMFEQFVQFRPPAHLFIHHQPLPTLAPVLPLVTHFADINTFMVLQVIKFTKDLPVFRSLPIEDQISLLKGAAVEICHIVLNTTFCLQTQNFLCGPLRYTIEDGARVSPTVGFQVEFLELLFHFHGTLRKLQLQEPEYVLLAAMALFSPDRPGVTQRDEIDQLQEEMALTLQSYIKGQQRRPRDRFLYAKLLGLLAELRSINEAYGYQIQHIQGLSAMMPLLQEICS
Chain of Cytochrome P450 3A4 (Homo sapiens) (P08684 whole entry, looked up, canonical isoform): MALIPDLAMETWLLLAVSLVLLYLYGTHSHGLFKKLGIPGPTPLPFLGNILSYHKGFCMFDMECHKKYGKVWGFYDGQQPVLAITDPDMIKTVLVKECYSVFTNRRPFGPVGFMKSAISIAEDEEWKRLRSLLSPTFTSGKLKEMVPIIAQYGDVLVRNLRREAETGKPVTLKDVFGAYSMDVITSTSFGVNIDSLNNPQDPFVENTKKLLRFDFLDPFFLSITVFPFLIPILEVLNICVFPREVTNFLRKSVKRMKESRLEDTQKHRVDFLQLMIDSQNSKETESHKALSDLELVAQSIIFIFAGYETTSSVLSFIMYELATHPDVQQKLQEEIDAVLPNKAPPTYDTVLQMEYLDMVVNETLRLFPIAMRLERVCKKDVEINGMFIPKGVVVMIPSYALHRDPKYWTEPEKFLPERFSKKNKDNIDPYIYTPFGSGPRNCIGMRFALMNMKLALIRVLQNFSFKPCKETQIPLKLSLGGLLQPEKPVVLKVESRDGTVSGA
Chain of Phospholipid hydroperoxide glutathione peroxidase GPX4 (Homo sapiens) (P36969 whole entry, looked up): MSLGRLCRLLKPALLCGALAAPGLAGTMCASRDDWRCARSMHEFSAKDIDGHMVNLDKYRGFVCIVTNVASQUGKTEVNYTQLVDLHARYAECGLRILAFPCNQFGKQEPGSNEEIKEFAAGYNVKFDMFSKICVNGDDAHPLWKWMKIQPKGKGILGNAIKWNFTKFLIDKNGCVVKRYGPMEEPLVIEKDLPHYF

Consider `Nc1nc(=O)n([C@@H]2CS[C@H](CO)O2)cc1F`, for which, in [1], the call was inactive. Also, the Potency entry in [2] and in [3] was “inactive” throughout.
For the compound `NCCCC[C@H](N)C(=O)O`, the activity change, negative = cytotoxicity in test [1] was -19.5% [at 0.334 µM]. The outcome in [2] is “inactive [at 0.4 µM]”; in test [3], “inactive [at 0.409 µM]”.
Consider `NC(=O)[C@H]1O[C@@H](O)[C@H](O)[C@@H](O)[C@@H]1O`, for which the Potency entry in test [2] is “inactive”.
As for `CCCCCCCCCCCC(=O)OCC(O)CO` (stereo not given), the compound was called inactive in [4], in [5], in [7], in [8] and in [9]. Also, the Potency entry in test [6], in test [2] and in test [3] was “inactive” each time.
Regarding `CC(C)=CCC/C(C)=C/CC/C(C)=C/CC/C(C)=C/CC1=C(C)C(=O)c2ccccc2C1=O`, the result in [4], in test [5], in test [7] and in [8] was inactive. Further, the Potency entry in test [6] and in [2] was “inactive” each time.
As to `CC/C=C\C/C=C\C/C=C\CCCCCCCC(=O)O`, the call in test [4], in test [5], in [7] and in test [8] was inactive. In addition, the Potency result in test [6] was “inactive”.
Turning to `O=S(=O)(O)CCCS(=O)(=O)O`, the Potency entry in [2] was “inactive”.
As for `O=C(O)/C=C/c1ccccc1`, the compound was called inactive in test [7], in test [8] and in [9]. The Potency result in test [2] and in test [3] was “inactive” in each case.
On to `CC1=CCC2CC1C2(C)C` (stereo not given), for which the outcome in test [7], in test [8] and in test [9] was inactive.
On to `O=C(Nc1ccc(O)cc1)c1ccccc1O`, for which, in test [1], the call was inactive. Further, the Potency result in [2] and in test [3] was “inactive” throughout.
Regarding `O=C1c2c(O)cccc2[C@H]([C@@H]2O[C@H](CO)[C@@H](O)[C@H](O)[C@H]2O)c2cc(CO)cc(O)c21`, the compound was classed as inactive in test [1].
For `Cc1c(O)c(=O)ccn1C`, the compound was called inactive in test [1]. Further, the Potency result in [2] and in test [3] was “inactive” throughout.
Regarding `C=C1CC[C@H](O)C/C1=C\C=C1/CCC[C@]2(C)[C@@H]([C@H](C)CCCC(C)C)CC[C@@H]12`, the result in test [4], in test [5], in test [7] and in [8] was inactive. In addition, the Potency entry in test [2] and in test [3] was “inactive” in each case.
Take `C=C(C)C1CC=C(C)CC1` (stereo not given): the Potency entry in test [2] was “inactive”.
As for `CC(=O)N[C@@H]([C@@H](O)[C@H](O)[C@H](O)CO)[C@@H](O)CC(=O)C(=O)O`, the result in [1] was inactive.
`CCCCC/C=C\C/C=C\C/C=C\CCCCC(=O)O`: the viability change, negative = cytotoxic in test [4] was -4.69% [at 5 µM]. The activity change, negative = cytotoxicity in test [5] was -8.92% [at 5 µM]. The activation in test [6] is -21.9% [at 5 µM]. In addition, the activity change, negative = cytotoxic in test [7] is -4.42% [at 3.42 µM]. In addition, the figures for the activity change, negative = inhibition in [8] and in test [9] were 15.8% [at 3.42 µM] and 10.3% [at 4.27 µM], respectively. The Potency result in test [2] was “inactive”.
On to `Oc1cccc(O)c1O`, for which the outcome in test [4], in test [5], in test [7] and in [8] was inactive. Besides, the Potency entry in [6] was “inactive”.
For the compound `CC/C=C\C/C=C\C/C=C\C/C=C\C/C=C\CCCC(=O)O`, the result in test [4], in [5], in test [7], in [8] and in test [9] was inactive. In addition, the Potency entry in [2] is “inactive”.
Take `Nc1ccc(N=Nc2ccccc2)c(N)n1`: the outcome in test [1] was inactive. Moreover, the Potency entry in [2] and in test [3] was “inactive” in each case.
Consider `Nc1nccs1`, for which the outcome in test [1] was inactive.
Regarding `CC(C)=CCC/C(C)=C/C=C/C(C)=C/C=C/C(C)=C/C=C/C=C(C)/C=C/C=C(C)/C=C/C=C(\C)CCC=C(C)C`, the outcome in [1], in test [4], in test [5], in test [7], in test [8] and in test [9] was inactive. Further, the Potency result in [6], in [2] and in test [3] was “inactive” each time.
As to `O=C(O)c1ccc(NC(=O)[C@H](Cc2ccc(O)cc2)NC(=O)c2ccccc2)cc1`, the Potency entry in test [2] is “inactive”.
Still for that read-out and setting: as for `CN(C)C=Nc1c(I)cc(I)c(CCC(=O)O)c1I`, the entry is “inactive”; as for `Cc1cc(O)c2c(c1)O[C@@]1(C)CC[C@H]3C(C)(C)CCCC34CO[C@@H]2[C@H]41` (stereo not given in full), “inactive”; as for `CCOC(=O)Cc1ccc(-c2ccccc2)cc1`, “inactive”.
On the same count and under the same terms, as for `CC1(O)CCC(C(C)(C)O)CC1` (stereo not given), the entry is “inactive”; as for `CCCCC(O)c1ccccc1` (stereo not given), “inactive”.
The same measure, in the same setting: under `Cc1cc(=O)c(C(=O)N[C@@H](C(=O)N[C@@H]2C(=O)N3C(C(=O)O)=C(CSc4nnnn4C)CS[C@H]23)c2ccc(O)cc2)c[nH]1` stands 12.8 µM (active).
As for `C=C[C@]1(C)C[C@@H](OC(=O)CSCCN(CC)CC)[C@]2(C)[C@H](C)CC[C@]3(CCC(=O)[C@H]32)[C@@H](C)[C@@H]1O`, the Potency entry in test [2] was “inactive”.
Still for that read-out and setting: as for `CC(C)(C)NCC(O)CSc1nc(-c2ccc(C(N)=O)s2)cs1` (stereo not given), the figure is 22.7 µM (active); as for `CN[C@@H]1[C@@H](O)[C@@H](O[C@@H]2[C@@H](O)[C@H](O[C@H]3O[C@H](CN)[C@@H](O)[C@H](O)[C@H]3O)[C@@H](N)C[C@H]2NC(=O)C(O)CN)OC[C@]1(C)O` (stereo not given in full), “inactive”.
As for `Cc1ncc(C[n+]2csc(CCOP(=O)(O)OP(=O)(O)O)c2C)c(N)n1`, the activity, negative = inhibition in [2] is -4.18% [at 0.4 µM].
For the compound `NC[C@@H]1CC[C@@H](N)[C@@H](O[C@H]2[C@H](O)[C@@H](O[C@H]3O[C@H](CO)[C@@H](O)[C@H](N)[C@H]3O)[C@H](N)C[C@@H]2N)O1`, the Potency entry in test [2] was “inactive”.
Still for that read-out and setting: as for `C[C@H](CCC(=O)O)[C@H]1CC[C@H]2[C@@H]3[C@H](O)C[C@@H]4C[C@H](O)CC[C@]4(C)[C@H]3C[C@H](O)[C@]12C`, the entry is “inactive”; as for `NC(=O)OCC(O)COc1ccc(Cl)cc1` (stereo not given), “inactive”.
Regarding `CC(C)(C)CC(C)(C)c1cc(Cc2cc(C(C)(C)CC(C)(C)C)cc(-n3nc4ccccc4n3)c2O)c(O)c(-n2nc3ccccc3n2)c1`, in test [2], the activity, negative = inhibition is -7.19% [at 4.49 µM].
Take `c1ccc2ccccc2c1`: the Potency entry in test [2] was “inactive”.
The same measure, in the same setting: as for `NS(=O)(=O)c1cc2c(cc1Cl)NC(Cc1ccccc1)NS2(=O)=O` (stereo not given), the entry is “inactive”; as for `O=C(OCc1ccccc1)c1ccc(O)cc1`, “inactive”; as for `CCCCCCCCCCCCCCCCCCCCCC(=O)Nc1ccn([C@@H]2O[C@H](CO)[C@@H](O)[C@@H]2O)c(=O)n1`, “inactive”.
Same read-out and setting: as for `NC(=O)[C@@H]1C[C@]2(NC(=O)NC2=O)c2cc(F)ccc2O1`, the entry is “inactive”; as for `C=CCOc1ccc(CC(=O)O)cc1Cl`, “inactive”; as for `CC1=CC(=C(c2ccc(N)cc2)c2ccc(N)cc2)C=CC1=N`, “inactive”.
Same read-out and setting: as for `NC(N)=NCC1COC2(CCCCC2)O1` (stereo not given), the entry is “inactive”; as for `CNC(=O)C[C@@H](N)C(=O)N[C@@H](C(=O)N[C@@H]1C(=O)N2[C@@H]1SC(C)(C)[C@@H]2C(=O)O)c1ccc(O)cc1`, “inactive”.
